The campaign covered roughly 1,300 compounds. About 240 (18%) were called active. Inconclusive results (about 8%) are left out. These entries were drawn from the full list. Entries with a potency or affinity are not part of this list. Unmarked numbers belong to inactive results. The rule behind the calls is not given here.
experiment: toxicity to human hepatoma HepG2 cells – cell-based, cherry-picked samples, cytotoxicity control, dose response (AID 1159577); settings: HepG2 cytotoxicity counterscreen, plate reader; series mostly up to 19.5 µM; activity change, negative = cytotoxicity: at the top concentration;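 note: 0% = neutral control wells and -100% = positive control wells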

| Compound | activity change, negative = cytotoxicity |
| --- | --- |
| O=C(c1ccccn1)N1CC(=O)N2[C@H](CO)[C@@H](c3ccc(C#CCc4ccccc4)cc3)[C@@H]2C1 | -2.05% |
| CCCNC(=O)c1cc2c(c(-c3cccc(-c4cc5ccccc5o4)c3)n1)[C@@H](CCO)N(C(=O)NC(C)C)C2 | 34.4% |
| C/C=C/c1ccc([C@H]2[C@H](CO)N(S(=O)(=O)Cc3ccccc3)C23CN(C(=O)C2CCCC2)C3)cc1 | 11.3% |
| O=C(C1CCC1)N1C[C@@H]2N[C@H](C1)C2c1ccc(-c2ccccc2F)cc1 (stereo not given in full) | -3.39% [at 21 µM] |
| N#Cc1ccc(-c2ccc(C3[C@@H]4CN(C(=O)C5CCC5)C[C@H]3N4)cc2)cc1 (stereo not given in full) | 0.866% |
| CCCNC(=O)N1CCC2(CC1)CN(Cc1cccc(F)c1)[C@@H](CO)c1[nH]c3cc(OC)ccc3c12 | 11.2% |
| C[C@@H]1CN([C@@H](C)CO)C(=O)c2cccc(NC(=O)C3CC3)c2O[C@H]1CN(C)Cc1ccc(-c2ccccc2)cc1 | 2.06% [at 21 µM] |
| C[C@H](CO)N1C[C@H](C)[C@H](CN(C)S(=O)(=O)c2ccccc2)Oc2ccc(NC(=O)Cc3cn(C)c4ccccc34)cc2C1=O | -16.1% [at 21 µM] |
| C[C@H]1CN([C@@H](C)CO)S(=O)(=O)c2ccc(C#Cc3ccccc3F)cc2O[C@@H]1CN(C)C(=O)c1ccc2c(c1)OCO2 | -20.7% |
| CO[C@H]1CN(C)C(=O)c2cc(NC(C)=O)ccc2OC[C@H](C)N(Cc2ccncc2)C[C@H]1C | 6.95% |
| C[C@@H]1CN([C@@H](C)CO)C(=O)Cc2cc(NC(=O)NC3CCCCC3)ccc2O[C@H]1CN(C)C(=O)Nc1cccc2ccccc12 | -11.8% |
| COc1ccc(C#Cc2ccc3c(c2)[C@H]2[C@H](CCN2Cc2nccs2)[C@H](CO)N3)cc1 | -15.7% |
| COc1ccccc1-c1ccc2c(c1)[C@@H]1[C@@H](CCN1C(=O)C1CCCCC1)[C@@H](CO)N2 | -41.1% |
| CCCC#Cc1ccc2c(c1)[C@H]1[C@H](CCN1Cc1ccccc1F)[C@@H](CO)N2 | -3.79% |
| COc1ccccc1-c1ccc2c(c1)[C@H]1[C@H](CCN1C(=O)C1CCCC1)[C@@H](CO)N2 | -10.4% |
| COc1ccc(C#Cc2ccc3c(c2)[C@H]2[C@H](CCN2Cc2ccncc2)[C@H](CO)N3)cc1 | -7.45% |
| COc1ccc(C#Cc2ccc3c(c2)[C@H]2[C@H](CCN2Cc2ccncc2)[C@@H](CO)N3)cc1 | -6.57% [at 21 µM] |
| OC[C@H]1CC[C@@H]2O[C@H](CCc3ccc(C#CCc4ccccc4)cc3)[C@H](n3cc(-c4ccccc4)nn3)C[C@@H]2O1 | -6.78% |
| O=C(Cc1cccnc1)N1CC[C@H]2[C@H](CO)Nc3ccc(C#Cc4cccc(F)c4)cc3[C@H]21 | 15.6% |
| COCC(=O)N1[C@H](CO)[C@@H](c2ccccc2)C12CN(Cc1cc(F)ccc1F)C2 | -4.29% |
| COc1ccccc1-c1ccccc1[C@@H]1[C@@H](C#N)N(C(=O)C2CC2)[C@@H]1CO | -16.3% |
| COc1ccc2c3c(n(C)c2c1)[C@@H](CO)N(CC1CCCCC1)CC31CCN(C(=O)CN(C)C)CC1 | -15.1% |
| COc1ccc(C#Cc2ccc3c(c2)[C@H]2[C@H](CCN2C(=O)C2CCCC2)[C@@H](CO)N3)cc1 | 21.2% |
| CCCNC(=O)N1[C@@H](C#N)[C@H](c2ccccc2-c2ccccc2F)[C@@H]1CO | -1.97% |

| Compound | activity change, negative = cytotoxicity |
| --- | --- |
| COc1ccc(NC(=O)N(C)C[C@@H]2Oc3cc(-c4ccc(C)cc4)ccc3S(=O)(=O)N([C@@H](C)CO)C[C@H]2C)cc1 | -3.09% |
| COc1ccc2c3c(n(C)c2c1)[C@@H](CO)N(C(=O)Nc1ccc(F)cc1)CC31CN(C(=O)c2ccc3c(c2)OCO3)C1 | -22.8% |
| COc1ccc2c3c([nH]c2c1)[C@@H](CO)N(Cc1cc(F)ccc1F)CC31CN(C(=O)CN(C)C)C1 | -4.77% |
| CC(C)(C)[S@@](=O)N1Cc2cc(C(=O)NCCc3ccncc3)nc(-c3cccc(-c4ccccc4)c3)c2[C@H]1CCO | 12.2% |
| COc1ccc2c3c(n(C)c2c1)[C@@H](CO)N(C(=O)C1CCCC1)CC31CN(C(=O)Nc2cccc(F)c2)C1 | 9.52% |
| COc1cccc(C#Cc2ccc([C@@H]3[C@@H](C#N)N(C(=O)c4ccccn4)[C@H]3CO)cc2)c1 | -15.3% |
| CCCC#Cc1ccc([C@H]2[C@@H](CO)N(C(=O)C3CCCCC3)[C@H]2C#N)cc1 | -23.3% |
| CCS(=O)(=O)N1[C@H](CO)[C@H](c2ccc(C#Cc3ccccc3F)cc2)[C@@H]1C#N | -1.99% |
| N#C[C@H]1[C@@H](c2ccc(C#CC3CC3)cc2)[C@H](CO)N1S(=O)(=O)c1ccccc1 | -16.2% |
| N#C[C@H]1[C@@H](c2ccc(C#CC3CCCC3)cc2)[C@@H](CO)N1S(=O)(=O)Cc1ccccc1 | -18% |
| N#C[C@H]1[C@H](c2ccc(C#CC3CCCCC3)cc2)[C@@H](CO)N1S(=O)(=O)c1ccccc1 | -13.8% [at 21 µM] |
| COc1ccc(C#Cc2ccc3c(c2)[C@H]2[C@H](CCN2Cc2nccs2)[C@@H](CO)N3)cc1 | -4.98% [at 21 µM] |
| CCCN1C[C@@H](C)[C@H](OC)CN(C)C(=O)c2ccc(NC(=O)c3ccc4c(c3)OCO4)cc2OC[C@H]1C | -8.36% [at 21 µM] |
| CC(C)(O)C#Cc1cccc(-c2nc(C(=O)N[C@@H]3CCN(Cc4ccccc4)C3)cc3c2[C@H](CCO)N(S(=O)C(C)(C)C)C3)c1 (stereo not given in full) | -3.36% |
| CCCC#Cc1cnc2c(c1)C(=O)N([C@@H](C)CO)C[C@H](C)[C@H](CN(C)C(=O)Nc1cccc(F)c1)O2 | 14.9% |
| C[C@H](CO)N1C[C@H](C)[C@H](CN(C)S(=O)(=O)c2ccccc2)Oc2cc(C#Cc3ccncc3)ccc2S1(=O)=O | 5.44% |
| C[C@@H]1CN([C@@H](C)CO)C(=O)c2cccc(NC(=O)c3cnccn3)c2O[C@@H]1CN(C)Cc1ccc(C(F)(F)F)cc1 | -10.4% |
| CC(C)(C)S(=O)N1Cc2cc(C(=O)NCc3ccc4c(c3)OCO4)nc(-c3cccc(C#CCC4CCCC4)c3)c2[C@@H]1CCO (stereo not given in full) | 18.7% |
| COc1ccc(-c2ccc([C@@H]3[C@@H](CO)N4C(=O)CN(C(=O)C5CCCC5)C[C@@H]34)cc2)cc1 | 16.6% [at 18 µM] |
| C[C@@H]1CN([C@@H](C)CO)C(=O)c2cccc(NC(=O)Nc3ccc4c(c3)OCO4)c2O[C@@H]1CN(C)C(=O)Nc1ccc2c(c1)OCO2 | -6.12% |
| O=C(c1cccnc1)N1CC2(C1)[C@@H](c1ccccc1)[C@@H](CO)N2C(=O)CC1CC1 | 17.3% [at 21 µM] |
| COc1ccc(S(=O)(=O)N2CCC3(CC2)CN(Cc2ccncc2)[C@H](CO)c2[nH]c4cc(OC)ccc4c23)cc1 | -18.8% |
| COc1cccc(-c2ccc3c(c2)[C@H]2[C@H](CCN2C(=O)C2CCCCC2)[C@@H](CO)N3)c1 | -20.9% |
| C[C@@H]1CN([C@@H](C)CO)C(=O)c2cccc(NC(=O)c3nc4ccccc4s3)c2O[C@H]1CN(C)C(=O)NC1CCCCC1 | -10% |

| Compound | activity change, negative = cytotoxicity |
| --- | --- |
| N#C[C@@H]1[C@H](c2ccc(-c3cccc(F)c3)cc2)[C@H](CO)N1C(=O)NC1CCCC1 | -17% |
| OC[C@H]1[C@@H](c2ccc(-c3cccnc3)cc2)[C@@H]2CN(CC3CC3)CCCCN12 | 14.9% |
| OC[C@H]1[C@@H](c2ccc(-c3cccnc3)cc2)[C@H]2CN(CC3CC3)CCCCN21 | 26.9% |
| N#C[C@@H]1[C@H](c2ccc(-c3cccc(F)c3)cc2)[C@@H](CO)N1C(=O)NC1CCCC1 | -2.38% |
| OC[C@@H]1Nc2ccc(C3=CCCCC3)cc2[C@@H]2[C@H]1CCN2Cc1nccs1 | -8.83% |
| C[C@@H]1CN([C@@H](C)CO)C(=O)c2c(c3ccccc3n2C)-c2ccccc2CO[C@@H]1CN(C)C(=O)c1cc(Cl)cc(Cl)c1 | -16.3% |
| C[C@H]1CN([C@@H](C)CO)C(=O)c2c(c3ccccc3n2C)-c2ccccc2CO[C@@H]1CN(C)Cc1ccc(Oc2ccccc2)cc1 | -45.3% |
| C[C@@H]1CN([C@@H](C)CO)C(=O)c2c(c3ccccc3n2C)-c2ccccc2CO[C@@H]1CN(C)Cc1ccc(Oc2ccccc2)cc1 | -14% |
| C[C@@H]1CN([C@@H](C)CO)C(=O)c2c(c3ccccc3n2C)-c2ccccc2CO[C@H]1CN(C)Cc1ccc(Cl)c(Cl)c1 | 3.18% [at 21 µM] |
| C[C@@H]1CN([C@H](C)CO)S(=O)(=O)c2ccc(-c3cccc(C(=O)N(C)C)c3)cc2O[C@H]1CN(C)Cc1ccc2c(c1)OCO2 | 0.311% |
| COCC#Cc1ccc(CC[C@H]2O[C@H]3CC[C@H](CO)O[C@H]3C[C@@H]2n2cc(C3CC3)nn2)cc1 | 1.23% |
| COc1cccc(NC(=O)N2CC(=O)N3[C@H](CO)[C@@H](c4ccc(C#CCC5CCCC5)cc4)[C@H]3C2)c1 | -4.34% |
| COc1ccc2c3c(n(C)c2c1)[C@H](CO)N(C(=O)Nc1ccc(F)cc1)CC31CCN(Cc2cccnc2)CC1 | -0.659% |
| Cc1ccc(-c2ccc([C@H]3[C@@H](CO)N4C(=O)CN(C(=O)Nc5cccc(F)c5)C[C@H]34)cc2)cc1 | 2.67% |
| COc1cccc(C#Cc2ccc([C@H]3[C@@H](CO)N4C(=O)CN(C(=O)Cc5ccccc5)C[C@H]34)cc2)c1 | 3.61% |
| C[C@H]1CN([C@@H](C)CO)C(=O)c2c(c3ccccc3n2C)-c2ccccc2CO[C@H]1CN(C)C(=O)c1cc(Cl)cc(Cl)c1 | 4.79% [at 21 µM] |
| CCS(=O)(=O)N1CCC2(CC1)CN(Cc1cc(F)ccc1F)[C@H](CO)c1c2c2ccc(OC)cc2n1C | 8.03% |
| CCCNC(=O)Nc1ccc2c(c1)OC[C@@H](C)N(CC1CCCC1)C[C@@H](C)[C@H](OC)CN(C)C2=O | -23.9% |
| COc1ccc2c3c([nH]c2c1)[C@H](CO)N(Cc1ccccc1OC)CC31CCN(S(=O)(=O)c2ccccc2)CC1 | -3.09% |
| COc1ccc2c3c([nH]c2c1)[C@H](CO)N(C(=O)C1CCOCC1)CC31CCN(Cc2nccs2)CC1 | -9.73% |
| O=C(C[C@H]1C[C@@H]2c3cc(NS(=O)(=O)c4ccc(F)cc4)ccc3O[C@@H]2[C@@H](CO)O1)N1CCc2ccccc2C1 | -5.93% |
| O=C(c1ccccc1F)N1CC(=O)N2[C@H](C1)[C@@H](c1ccc(-c3cccnc3)cc1)[C@@H]2CO | -10.1% |

From PubChem BioAssay AID1159577 (Broad Institute, 2015)
